# Measurements from PubChem BioAssay AID1851 (National Center for Advancing Translational Sciences (NCATS), 2009).
# In all, about 16,000 compounds went through this assay and about 5,700 (36%) were called active. About 24% were inconclusive and are not listed. Calls follow the shape of the dose curve; as a rule, active = well fitted curve in the direction sought with a large enough effect; inconclusive = small, poorly fitted or top-dose-only effect, or effect the other way; inactive = no such curve, though single readings can be large or run the other way. This is one part of the list.
# Molecular target: Cytochrome P450 1A2 (Homo sapiens) (UniProt P05177)
# Sequence (P05177 whole entry, looked up): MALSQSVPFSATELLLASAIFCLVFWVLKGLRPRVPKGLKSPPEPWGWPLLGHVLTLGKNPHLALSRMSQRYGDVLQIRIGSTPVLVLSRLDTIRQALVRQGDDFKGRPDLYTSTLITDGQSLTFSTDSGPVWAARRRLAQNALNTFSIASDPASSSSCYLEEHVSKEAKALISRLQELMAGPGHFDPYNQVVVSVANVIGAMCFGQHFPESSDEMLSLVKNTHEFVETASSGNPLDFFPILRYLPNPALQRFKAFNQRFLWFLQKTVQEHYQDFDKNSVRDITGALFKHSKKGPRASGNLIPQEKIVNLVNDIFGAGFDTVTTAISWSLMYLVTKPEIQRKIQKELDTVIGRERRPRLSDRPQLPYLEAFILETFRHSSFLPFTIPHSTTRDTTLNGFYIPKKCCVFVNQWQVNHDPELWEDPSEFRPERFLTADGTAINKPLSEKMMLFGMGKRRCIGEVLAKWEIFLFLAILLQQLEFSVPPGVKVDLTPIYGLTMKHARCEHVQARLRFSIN
# Assay: Cytochrome panel assay with activity outcomes
# Settings: recombinant CYP, pro-luciferin dealkylation, luminescence, p450-cyp1a2; series mostly up to 57.1 µM; activity, negative = inhibition: at the top concentration
# % is scaled to controls: 0 for no effect and ±100 for the full control effect.
Structure (SMILES),"activity, negative = inhibition",AC50
CCN1C[C@@]2(COC)[C@H]3[C@@H](OC)[C@H]4C1[C@@]3([C@H](OC)C[C@@H]2O)[C@H]1C[C@@]2(O)[C@@H](OC(=O)c3ccccc3)[C@@H]1[C@@]4(OC(C)=O)[C@H](O)[C@@H]2OC,-4.7% [at 25.6 µM] (inactive),
N[C@@H](Cc1cc(Br)c(O)c(Br)c1)C(=O)O,-2.84% [at 11.4 µM] (inactive),
c1cc2cc(c1)C[n+]1ccc(c3ccccc31)NCc1ccc(cc1)CNc1cc[n+](c3ccccc13)C2,-11.6% (inactive),
CCn1c(O)c(C(c2ccccn2)c2c(O)n(CC)c(=S)[nH]c2=O)c(=O)[nH]c1=S,8.62% (inactive),
O=C(C[n+]1ccc2ccccc2c1)c1ccc2ccc3ccccc3c2c1,,2.51 µM (active)
CN1[C@@H]2CC[C@H]1CC(O)C2 (stereo not given in full),,inactive
C=C(CC1(C(C)NP(=O)(c2ccccc2)c2ccccc2)CC1)c1ccccc1 (stereo not given),,15.8 µM (active)
C[C@@]12C(=O)OC(=O)[C@@]1(C)[C@H]1CC[C@@H]2O1,-6% (inactive),
CC(NCc1ccc(Cl)cc1)C(O)c1ccccc1 (stereo not given),,14.1 µM (active)
Cc1sc2ccccc2c1CC1=NCCN1,,2.51 µM (active)
CN1C2C=C3C(C#N)=C(N)C(C#N)(C#N)[C@H](c4c(F)cccc4F)[C@H]3C1CC2 (stereo not given in full),-20.5% (inactive),
O=C1Nc2ccc(I)cc2/C1=C/c1cc(Br)c(O)c(Br)c1,,0.794 µM (active)
O=c1oc(Cl)c(Cl)c2ccccc12,,1 µM (active)
CCCN1CCc2cc(O)cc3c2[C@H]1Cc1ccc(O)c(O)c1-3,,12.6 µM (active)
NC[C@H](O)c1cc(O)c(O)cc1F,-15.4% (inactive),
C[C@]12CC[C@@H]3[C@H](CCC4=CC(=O)CC[C@]43C)[C@]1(O)CC[C@@]2(O)C(=O)CO,4.85% [at 2.29 µM] (inactive),
C[C@@H]1Cc2cc3c(cc2C(c2ccc(N)cc2)=NN1)OCO3,,5.01 µM (active)
CCCc1nc2ccccc2c(=O)n1-c1ccc(OC)cc1,,12.6 µM (active)
N[C@@H](CP(=O)(O)O)C(=O)O,-12.6% [at 11.4 µM] (inactive),
CNC(=O)Oc1ccc2c(c1)[C@@]1(C)CCN(C)[C@@H]1N2C,-6.82% [at 25.6 µM] (inactive),
CC(C)C[C@H]1C(=O)N2CCC[C@@H]2[C@]2(O)O[C@](NC(=O)[C@H]3C=C4c5cccc6[nH]c(Br)c(c56)C[C@H]4N(C)C3)(C(C)C)C(=O)N12,-18% (inactive),
Cn1c(=O)c2[nH]cnc2n(C)c1=O.[CH2-][C@H](Cc1cccc2cc(C(=O)O)c(=O)oc12)OC.[Hg].[OH-],-15.3% [at 11.4 µM] (inactive),
C[C@@]12CC[C@H]3[C@H](CC=C4C[C@@H](O)CC[C@@]43C)[C@@H]1CC[C@@H]2N(CCO)CCO,-4.6% [at 11.4 µM] (inactive),

Structure (SMILES),"activity, negative = inhibition",AC50
COc1ccc(C(=O)OC2C[C@H]3CC[C@@H](C2)N3C)cc1OC (stereo not given in full),-6.56% [at 25.6 µM] (inactive),
O=C(O)C[C@H]1NCc2cc3ccccc3nc21,-4.93% [at 2.29 µM] (inactive),
COC(=O)CN1CN(c2ccccc2)C2(CCN(Cc3ccc4ccccc4c3)CC2)C1=O,-20% (inactive),
CCCn1c(=O)c2[nH]c(C3CCCC3)nc2n(CCCOC(=O)c2ccc(S(=O)(=O)F)cc2)c1=O,-7.67% (inactive),
C=CCn1c(O)c(C(C)=NCCCN2CCOCC2)c(=O)[nH]c1=O,,inactive
CNC(C)Cc1ccccc1Sc1ccc(O)cc1 (stereo not given),-2.13% (inactive),
CCCCn1c(N)c(C(=O)NCc2cccs2)c2nc3ccccc3nc21,,2.82 µM (active)
Cn1c(O)c(C(=N)COc2ccccc2)c(=O)n(C)c1=O,,6.31 µM (active)
N[C@H](Cn1ccc(=O)[nH]c1=O)C(=O)O,-3.21% (inactive),
CCOC(=O)C1=C(C)OC(N)=C(C#N)C12C(=O)N(C)c1ccccc12 (stereo not given),10.1% (inactive),
CN(C)CCCc1cccnc1,-10.2% [at 2.29 µM] (inactive),
N#CC(C#N)=Cc1ccc(O)c(O)c1,,5.01 µM (active)
C[C@]12CCC3c4ccc(OCC(=O)O)cc4CCC3C1CCC2=O (stereo not given in full),0.71% [at 2.29 µM] (inactive),
C[C@H](CN(C)C)C(C#N)(c1ccccc1)c1ccccc1,-3.45% [at 2.29 µM] (inactive),
Cc1cccc(NC(=S)NC2CC3CCCC(C2)N3Cc2cccs2)c1 (stereo not given),-15.8% (inactive),
C=CCN1CCc2cccc3c2[C@@H]1Cc1ccc(O)c(O)c1-3,,3.16 µM (active)
O=C1NC(=O)N(CCNc2ncc(C(F)(F)F)cc2Cl)C(=O)C1/C=N/OCc1c(F)cccc1Cl (stereo not given),-2.55% (inactive),
Fc1ccccc1CCNCc1cccc(Cl)c1Cl,,5.62 µM (active)
O=P(O)(O)CCP(=O)(O)O,0.113% [at 11.4 µM] (inactive),
O=[N+]([O-])c1cc(-c2ccc([As](=O)(O)O)cc2)ccc1[As](=O)(O)O,-10.9% [at 2.29 µM] (inactive),
S=C(Nc1ccc(Cl)cc1)NC1CC2CCCC(C1)N2C1CCCC1 (stereo not given),-2.97% (inactive),
COC(=O)[C@H]1[C@H](c2ccccc2)C(=O)[C@@]2(O)c3ccccc3O[C@@]12c1ccccc1,-5.65% [at 11.4 µM] (inactive),
C[N+](C)(C)CCCCCC[N+](C)(C)C,0.308% [at 25.6 µM] (inactive),

Structure (SMILES),"activity, negative = inhibition",AC50
CC(C)NP(=O)(NC(C)C)OP(=O)(NC(C)C)NC(C)C,5.14% (inactive),
CCC[C@@H]1CC2=CC(=O)CC[C@]2(C)[C@@H]2CC[C@@]3(C)[C@H](CC[C@]3(O)CCC(=O)O)[C@H]12,-1.14% (inactive),
CN1CCc2cc(O)cc3c2[C@H]1Cc1ccc(O)c(O)c1-3,,12.6 µM (active)
Oc1ccc([C@H](O)[C@@H]2CCCCN2)cc1O,-3.47% [at 11.4 µM] (inactive),
CN1[C@@H]2CC[C@H]1CC(NC(=O)c1nn(C)c3ccccc13)C2 (stereo not given in full),-10.6% (inactive),
COc1ccc(C[C@H]2c3cc(OC)c(OC)cc3CCN2C)cc1OC,-15.9% [at 25.6 µM] (inactive),
CC(C)(C)C(=O)CP(=O)(O)O,-9.4% [at 11.4 µM] (inactive),
O=[As](O)(O)c1ccc(N=Nc2ccc([As](=O)(O)O)cc2)cc1,-13.9% [at 11.4 µM] (inactive),
CC(N)Cc1ccccc1Sc1ccc(O)cc1 (stereo not given),,inactive
CC[C@]1(C2=NCCN2)Cc2ccccc2O1,-6.04% (inactive),
CCN(CC)C(=O)N[C@@H]1C[C@H]2c3cccc4[nH]cc(c34)C[C@@H]2N(C)C1,,inactive
COC(=O)[C@H]1[C@@H](c2ccccc2)[C@@]2(c3ccccc3)Oc3ccccc3[C@@]1(O)[C@@H]2O,4.61% [at 11.4 µM] (inactive),
O=C(O)[C@@H](O)[C@@H](O)[C@@H]1[O][Sb][O][C@@H]1CO,-5.14% [at 2.29 µM] (inactive),
O=C(Nc1ccc(Cl)cc1)Nc1nccs1,,0.141 µM (active)
O=[As](O)(O)c1ccc2nc3cc([As](=O)(O)O)ccc3nc2c1,-15.1% [at 11.4 µM] (inactive),
CCOc1ccc2c(c1)C(C)=CC(C)(C)N2,,5.01 µM (active)
COCOc1ccc(Br)cc1C(=O)/C=C\c1ccc2c(c1)OCO2,-3.01% [at 11.4 µM] (inactive),
Cn1c[n+](C)cc1C(O)c1ccccc1 (stereo not given),,inactive
c1ccc(CN2CCCC3(CCNCC3)C2)cc1,,inactive
CC[N+](CC)(CC)CCOc1cccc(OCC[N+](CC)(CC)CC)c1OCC[N+](CC)(CC)CC,-0.0726% [at 25.6 µM] (inactive),
Cc1noc(C)c1C(=O)N1CCC2(CCCN(CC(C)C)C2)CC1,-17.1% (inactive),
CCCCn1c(O)c(C(CC)=Nc2ccc(OC)cc2OC)c(=O)[nH]c1=O,,12.6 µM (active)
COC(=O)[C@H](N)CCCN=C(N)N[N+](=O)[O-],-6.84% (inactive),

Structure (SMILES),"activity, negative = inhibition",AC50
CCCC(=O)Nc1ccc(N2CCN(CC)CC2)c(Cl)c1,-11.9% (inactive),
CC(=O)O[C@@H]1CN2CCC1CC2,-10.4% (inactive),
C=C1[C@@H](O)C2C=CC[C@H](C)C(=O)[C@@](C)(O)C=C[C@@H](OC(C)=O)[C@@]23C(=O)N[C@H](Cc2ccccc2)[C@@H]3[C@@H]1C (stereo not given in full),-13% (inactive),
O=C(Nc1ccc(Cl)cc1C(=O)c1ccccc1)c1ccco1,,2.51 µM (active)
Cc1cc(OC(=O)CCCNC(=O)OC(C)(C)C)c2c3c(c(=O)oc2c1)CCC3,,2.24 µM (active)
NC(=O)c1ccc(C(=O)Nc2ccc([As](=O)(O)O)cc2)cc1,-13.8% [at 2.29 µM] (inactive),
c1ccc2cc(CC3=NCCN3)ccc2c1,2.54% (inactive),
Cc1o[nH]c(=O)c1C[C@@H](N)C(=O)O,-5.8% (inactive),
[N-]=[N+]=NCC(=O)c1c[nH]c(=O)[nH]c1=O,0.0946% [at 2.29 µM] (inactive),
CC(C)[C@@]1(NC(=O)[C@@H]2C[C@H]3c4cccc5[nH]cc(c45)C[C@@H]3N(C)C2)O[C@]2(O)[C@H]3CCCN3C(=O)CN2C1=O,-12.6% [at 25.6 µM] (inactive),
c1ccc(N2CCC3(CCNCC3)CC2)cc1,-18.3% (inactive),
Clc1cnc(Oc2ccc(Oc3ncc(Cl)cc3Cl)cc2)c(Cl)c1,-12.7% (inactive),
CC(=NCc1ccco1)c1c(O)n(-c2ccccc2)c(=O)[nH]c1=O,,22.4 µM (active)
C[C@@]12CC[C@H](O)C[C@@H]1CC[C@H]1[C@@H]2C[C@@H](O)[C@]2(C)[C@@H](C3=CC(=O)OC3)CC[C@]12O,-3.8% [at 25.6 µM] (inactive),
NCCCNCCSP(=O)(O)O,-7.82% (inactive),
O=C(O)[C@@H](Br)[C@H](Br)C(=O)O,5.86% [at 11.4 µM] (inactive),
COc1cc2c(cc1O)C[C@H]1c3c(cc(O)c(OC)c3-2)CCN1C,,2.51 µM (active)
O=C(CNS(=O)(=O)c1cccs1)N1CCC2(CC1)OCCO2,2.75% (inactive),
COc1ccc(Cl)cc1NC(=O)NCCCl,,2.82 µM (active)
COCC(=O)N1CCC2(CCCN(Cc3ccncc3)C2)CC1,-9.26% (inactive),
CC(C)(C)NC[C@H](O)c1cc(Cl)c(N)c(Cl)c1,-1.17% [at 25.6 µM] (inactive),
